# Only some compounds are listed: those with a hit (about 8.8% of all), similar ones and a draw of the others.
# KB-V1 cytotox = kills drug-selected multidrug resistant KB-V1 cells; KB-V1 MDR cells viability, CellTiter-Glo, 72 h; Potency, µM (doses to about 46.1 µM), most hits filed as cytotoxic; hit rate 3.4% among 400,000; further: nearly all actives have a fitted effect of over 60% in size
#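 Following 72 h at 37 degrees C with compound, KB-V1 cell viability was read by CellTiter-Glo luminescence, medium being phenol-red-free DMEM plus 10% FBS; concentration-response parameters came from normalized, curve-fitted qHTS data.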
# IL-1B inflam inh = blocks inflammasome-driven IL-1 beta release. hit rate 4.7% among 360,000. THP-1 LPS/ATP IL-1B secretion, AlphaLISA, 16 h; stronger effect = lower value. activity change, % at 57.5 µM. AID 743279; in the data active means activity change below about -50%; inconclusive means mostly about -30% to -49%
#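 Secreted IL-1B measured by AlphaLISA bead assay after 16 h compound exposure of THP-1 cells; compounds (final up to 57.5 uM) added 1 h before LPS (250 ng/mL) and ATP (1.25 mM) stimulation; lower signal means less secretion.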
# KB-3-1 cytotox = KB-3-1 parental cell cytotoxicity. KB-3-1 viability, CellTiter-Glo ATP luminescence, 72 h. Potency, µM (highest dose often 46.1 µM), most hits filed as cytotoxic. hit rate 1.4% among 400,000; further: nearly all actives have a fitted effect of over 60% in size
#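 Parental KB-3-1 viability, qHTS format: 72 h compound exposure, 37 °C; CellTiter-Glo; media-only wells and DMSO plates as controls; concentration-effect fits on corrected data.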
# HT1080NT lethal = kills 2HG-producing HT-1080-NT fibrosarcoma cells; Potency, µM (top dose mostly 46.1 µM), most hits filed as cytotoxic; HT-1080-NT fibrosarcoma viability, CellTiter-Glo ATP luminescence, 48 h; hit rate 1.6% among 360,000; AID 686970;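 further: NT is the 2HG producing partner of a matched IDH1 knockdown line; nearly all actives have a fitted effect of over 55% in size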
#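 A 48-hour cytotoxicity screen used HT-1080-NT cells plated 2 hours before compound delivery. ATP-based CellTiter-Glo luminescence measured viability, normalized to DMSO and no-cell controls.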
# HT1080 IDH1KD tx = HT-1080 IDH1 knockdown cell toxicity (counter line) | HT-1080 IDH1 knockdown viability, ATP luminescence, 48 h | Potency, µM (titrated, usually from 46.1 µM), usual class: cytotoxic | AID 686971 | hit rate 2% among 360,000
#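 IDH1KD HT-1080 cells, 750/well, RPMI + 5% FBS; compound pinned after 2 h settling; 48 h, 37 °C; CellTiter-Glo luminescence; % activity normalised to DMSO and no-cell wells; curves fitted, classed by r2 and efficacy.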
# Numbers stand for hits; – = inactive; ? = inconclusive; · = no result given; ! = not active in a repeat. Unless noted, the call rests on the fitted dose curve; in most records, active means well fitted curve in the direction sought with a large enough effect; inconclusive means small, poorly fitted or top-dose-only effect, or another doubt; inactive means no such curve, though single readings can be large; an effect the other way counts as inactive or inconclusive.
SMILES,KB-V1 cytotox,IL-1B inflam inh,KB-3-1 cytotox,HT1080NT lethal,HT1080 IDH1KD tx
Cc1ccc(C(=O)NCC(=O)OCc2nnc(-c3ccc([N+](=O)[O-])cc3)o2)s1,–,–,?,–,–
CC(O)(c1cccnc1)c1nc(-c2cccc(C(F)(F)F)c2)cs1 (stereo unspecified),–,–,–,23µM,?
COc1ccc(Oc2c(Cl)cnn(-c3ccc(F)cc3)c2=O)cc1,–,-112,?,?,?
O=c1c2c(-c3ccccc3)csc2nc2c3ccccc3c(NCCN3CCOCC3)nn12,21µM,-101,–,15µM,10µM
Cc1cc(Sc2nnc(/N=C/N(C)C)s2)c2ccccc2n1,–,-89,?,15µM,18µM
CCCCCCNC(=O)CNC(=S)N(Cc1cccs1)C1CCCCC1,–,?,?,–,–
COc1cc(C(=O)NCC(=O)NNC(=O)C2COc3ccccc3O2)cc(OC)c1OC (stereo unspecified),?,–,?,–,–
Cc1cc(C)nc(N2CCCC(C(=O)NC(C)C)C2)n1 (stereo unspecified),–,–,–,–,–
COc1cc(-c2nc3cnccn3c2Nc2ccc(C)cc2)ccc1O,?,–,–,?,16µM
O=C(CN1C(=O)COc2ccc(S(=O)(=O)N3CCCC3)cc21)N1CCN(c2cccc(C(F)(F)F)c2)CC1,?,·,–,·,·
O=C1C(O)=CC(=C(c2ccccc2)c2ccccc2)c2ccccc21,–,-92,?,–,?
Cn1c(CC(=O)Nc2ccc(Cl)c(Cl)c2)nnc1SCC(=O)Nc1nccs1,–,–,–,–,–
Cc1ccc2c(c1)N(C(=O)CCC(=O)NCc1cccnc1)CC(C)O2 (stereo unspecified),–,–,–,–,–
COc1ccccc1NC(=O)CC1C(=O)NCCN1C(=O)Nc1ccc(Cl)c(Cl)c1 (stereo unspecified),–,·,?,16µM,?
COc1cccc(N(CC(=O)N2CCC(C)CC2)S(=O)(=O)c2ccc(C)cc2)c1,–,·,–,·,·
c1ccc(Nc2scc(-c3ccccc3)[n+]2Cc2ccco2)cc1,?,–,?,?,–
COc1ccc(CN(C)CC(O)COc2ccc(C(=O)c3ccccc3)cc2)c(OC)c1OC (stereo unspecified),–,-67,–,21µM,?
COc1ccccc1C1CCN(Cc2ccc3ccccc3c2)CC1,–,-60.9,–,?,23.1µM
Cc1ccc(NC(=O)Cn2c(=O)c3cccn3c3ccccc32)c(Cl)c1,–,?,?,–,–
Cc1cc(C)c(OCCNCc2ccccc2)c(C)c1,–,-54,–,–,–
CC(=O)N1CCN(c2ccc(NCc3cccc4ccccc34)cc2)CC1,–,-76,?,–,–
c1ccc(CNc2ncnc3sccc23)cc1,–,–,–,?,?
COC(=O)c1ccccc1-c1ccc(/C=N/NC(=O)c2cc3ccccc3o2)o1,13µM,–,?,–,–
COc1ccc(CNC(=O)COc2ccc(C(=O)c3ccc(F)cc3)cc2)cc1,?,–,?,?,5.2µM
CCC(C)c1ccccc1OCCCNC1CCCC1 (stereo unspecified),?,-70,–,–,–
SMILES,KB-V1 cytotox,IL-1B inflam inh,KB-3-1 cytotox,HT1080NT lethal,HT1080 IDH1KD tx
O=C1NC[C@@H](CCCCN2C[C@H](Cc3ccc(O)cc3)N(CCc3ccccc3)C(=O)C2=O)N(CC2CCCCC2)C1=O,–,–,–,–,–
CC(C)Cn1c(SCC(=O)N2CCCc3ccccc32)nc2ccccc2c1=O,?,-66,–,–,–
OC(CNC1CCCCC1)COCCOc1ccc(Br)cc1 (stereo unspecified),23µM,–,–,?,?
Cc1ccc(Sc2c(C)nn(C(=O)COc3ccccc3Br)c2C)cc1,–,·,–,·,·
COc1ccc(C(=O)CSc2nnc(-c3cc4ccccc4cc3O)n2Cc2ccco2)cc1,7.31µM!,-66.8,?,?,?
CC(NCCC1(Cc2ccccc2Cl)CCOC(C)(C)C1)c1cccs1 (stereo unspecified),–,-53.5,–,–,?

# Screens from PubChem.
